This is an account of results in PubChem BioAssay.

The source made the active and inactive calls.

In test [1] the test system is Plasmodium falciparum Sir2 (PF13_0152, Sir2A). Kind of test: Plasmodium falciparum Sir2A binding compounds – biochemical, small-molecule microarray, 635 nm fluorescence, primary screen (AID 1098).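 Also: score merges spot fluorescence intensity with its signal-to-noise ratio.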 The note with it: fluorescence 635 nm, higher = more signal.
Test [2] in a line: probe aDKK1 binding to arrayed compounds – biochemical, biotinylated probe, 635/667 nm fluorescence, primary screen (AID 1099).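 Also: score merges 667nm spot fluorescence with signal to noise across triplicate slides.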 The note with it: small-molecule microarray, higher = more signal.
The nature of test [3]: probe aCHRDL2 binding to arrayed compounds – biochemical, biotinylated probe, 635/667 nm fluorescence, primary screen (AID 1100). To be noted: small-molecule microarray, higher = more signal.
Test [4] in a line: change in splice reporter luminescence, either direction, cell-based, HEK293, spliceosome inhibition project, primary screen (AID 1101).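 Also: HEK293 cells carrying a splicing-competent luciferase reporter gene; test concentration not given here.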 To be noted: HEK293 splicing luciferase reporter, 24 h, higher = more signal, called active from +8 up or from −8 down. A general note: In a reporter assay the amount or activity of a reporter protein is the signal.
In test [5] the target is Fibroblast growth factor 10 (Homo sapiens) (UniProt O15520). Kind of test: compounds binding fibroblast growth factor 10 – biochemical, small-molecule microarray, 635 nm fluorescence, primary screen (AID 1102). The note with it: FGF10 binding, fluorescence 635 nm, higher = more signal.
Test [6] relates to glycogen synthase kinase-3 (GSK3A per assay name; protocol says GSK3B). Kind of test: compounds binding glycogen synthase kinase-3 – biochemical, small-molecule microarray, 635 nm fluorescence, GSK3A, primary screen (AID 1103). Also: the record names both GSK3A and GSK3B. The note with it: fluorescence 635 nm, higher = more signal.
Test [7] deals with Epidermal growth factor receptor (Homo sapiens) (UniProt P00533). Kind of test: compounds binding epidermal growth factor receptor – biochemical, small-molecule microarray, 635 nm fluorescence, primary screen (AID 1104).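 Also: score merges 667 nm emission intensity with spot signal to noise over triplicate slides.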 To be noted: EGFR binding, higher = more signal.
Test [8] has as its target Follistatin-related protein 3 (Homo sapiens) (UniProt O95633). Kind of test: compounds binding follistatin-related protein 3 – biochemical, small-molecule microarray, 635 nm fluorescence, primary screen (AID 1105).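 Also: score merges emission near 667 nm and signal to noise per printed spot across three slides.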 The note with it: FSTL3 binding, higher = more signal.
Test [9] addresses Dickkopf-related protein 1 (Homo sapiens) (UniProt O94907). Kind of test: small molecules binding DKK1 protein – biochemical, small-molecule microarray, 635 nm fluorescence scan, primary screen (AID 1106).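 Also: score merges emission near 667 nm with signal to noise over three replicate slides.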 To be noted: higher = more signal.
Test [10] relates to Inhibin beta A chain (activin A). Kind of test: small molecules binding activin A – biochemical, small-molecule microarray, 635 nm fluorescence scan, primary screen (AID 1107).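 Also: mouse activin A protein probed at 4.33 µg/mL on printed slides; score merges bound-protein fluorescence near 667 nm with spot signal-to-noise.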 To be noted: INHBA, higher = more signal.
The subject of test [11] is Human papillomavirus type 1a protein E7 (residues 44-93). Kind of test: small molecules binding HPV E7 44-93 – biochemical, small-molecule microarray, residues 44-93, 635 nm fluorescence, primary screen (AID 1108).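 Also: E7 fragment applied at 1 µg/mL in TBST for 1 h at 4 C; score combines spot fluorescence with its signal to noise ratio.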 To be noted: fluorescence 635 nm, higher = more signal.
Test [12] in a line: hepatitis C replication reporter changes, two-sided – Huh7 cells, luciferase reporter, HCV replication inhibitor project, primary screen (AID 1109).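 Also: huh7 hepatoma cells harbouring a luciferase neomycin HCV replicon reporter; luciferase luminescence as measure of HCV replicon replication; test concentration not given here.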 To be noted: Huh7 HCV replicon luciferase reporter, 48 h; higher = more signal.
The target in test [13] is Left-right determination factor 2 (Homo sapiens) (UniProt O00292). Kind of test: small molecules binding LEFTY2 protein – biochemical, small-molecule microarray, 635 nm fluorescence scan, primary screen (AID 1110). The note with it: higher = more signal.
In test [14] the target is Calmodulin-1 (Homo sapiens) (UniProt P0DP23). Kind of test: small molecules binding calmodulin-1 with EGTA – biochemical, small-molecule microarray, Cy5-labelled CALM1, profiling panel (AID 1111).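 Also: labelled calmodulin applied in Tris saline Tween buffer holding calcium plus EGTA and DTT.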 To be noted: Cy5-CALM1 binding fluorescence, higher = more signal.
For test [15] the target is unchanged. Kind of test: small molecules binding Ca-loaded calmodulin-1 – biochemical, small-molecule microarray, Cy5-labelled CALM1, plus calcium, artefact control for SMM control-protein annotation, profiling panel (AID 1112).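 Also: score merges spot fluorescence with signal to noise from triplicate slides.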 To be noted: Cy5-CALM1 binding fluorescence, higher = more signal.
Test [16] in a line: probe aWnt5a binding to arrayed compounds – biochemical, biotinylated probe, 635/667 nm fluorescence, primary screen (AID 1113).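 Also: score merges 667 nm fluorescence intensity with signal-to-noise per printed feature.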 To be noted: small-molecule microarray, higher = more signal.
The nature of test [17]: probe aShh binding to arrayed compounds – biochemical, biotinylated probe, 635/667 nm fluorescence, primary screen (AID 1114).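 Also: probe is biotin-labelled aShh protein from a stem cell growth factor screen; measures binding of labelled protein to compounds printed on the slide; score merges feature fluorescence at 667 nm with signal-to-noise.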 To be noted: small-molecule microarray, higher = more signal.
Test [18] is described as follows: probe aNog binding to arrayed compounds – biochemical, biotinylated probe, 635/667 nm fluorescence, primary screen (AID 1115).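 Also: probe is biotinylated aNog protein used at 0.15 µg/mL for 1 h at 4 C; z-score combines 667 nm fluorescence of each spot with its signal to noise.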 The note with it: small-molecule microarray, higher = more signal.
The target of test [19] is Torsin-1A-interacting protein 1 (Homo sapiens) (UniProt Q5JTV8). Kind of test: compound microarray binding of lysate hLAP1 – cell lysate, small-molecule microarray, COS7 lysate, 635/667 nm fluorescence, primary screen (AID 1116). The note with it: 635 nm fluorescence, higher = more signal.
In test [20] the target is Alpha-bungarotoxin (Bungarus multicinctus) (UniProt P60615). Kind of test: compounds binding labelled alpha-BTX control protein – biochemical, small-molecule microarray, Alexa647 label, 635/667 nm fluorescence, artefact control for SMM control protein annotation, profiling panel (AID 1117). The note with it: alpha-BTX-A647 binding fluorescence, higher = more signal.
Chain of Alpha-bungarotoxin (Bungarus multicinctus) (P60615 whole entry, looked up): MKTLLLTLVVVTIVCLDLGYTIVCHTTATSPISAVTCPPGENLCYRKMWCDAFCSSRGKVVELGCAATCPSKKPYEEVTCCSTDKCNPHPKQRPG

Chain of Left-right determination factor 2 (Homo sapiens) (O00292 whole entry, looked up): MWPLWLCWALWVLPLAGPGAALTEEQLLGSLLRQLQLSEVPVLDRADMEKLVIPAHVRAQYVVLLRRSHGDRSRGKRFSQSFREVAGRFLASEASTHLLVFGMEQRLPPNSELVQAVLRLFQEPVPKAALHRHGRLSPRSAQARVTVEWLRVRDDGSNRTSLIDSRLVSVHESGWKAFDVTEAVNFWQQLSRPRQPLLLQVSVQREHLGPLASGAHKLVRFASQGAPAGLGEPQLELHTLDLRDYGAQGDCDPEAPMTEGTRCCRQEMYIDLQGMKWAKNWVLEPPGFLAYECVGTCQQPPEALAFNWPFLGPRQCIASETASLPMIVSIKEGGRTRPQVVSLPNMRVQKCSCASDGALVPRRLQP
Chain of Torsin-1A-interacting protein 1 (Homo sapiens) (Q5JTV8 whole entry, looked up): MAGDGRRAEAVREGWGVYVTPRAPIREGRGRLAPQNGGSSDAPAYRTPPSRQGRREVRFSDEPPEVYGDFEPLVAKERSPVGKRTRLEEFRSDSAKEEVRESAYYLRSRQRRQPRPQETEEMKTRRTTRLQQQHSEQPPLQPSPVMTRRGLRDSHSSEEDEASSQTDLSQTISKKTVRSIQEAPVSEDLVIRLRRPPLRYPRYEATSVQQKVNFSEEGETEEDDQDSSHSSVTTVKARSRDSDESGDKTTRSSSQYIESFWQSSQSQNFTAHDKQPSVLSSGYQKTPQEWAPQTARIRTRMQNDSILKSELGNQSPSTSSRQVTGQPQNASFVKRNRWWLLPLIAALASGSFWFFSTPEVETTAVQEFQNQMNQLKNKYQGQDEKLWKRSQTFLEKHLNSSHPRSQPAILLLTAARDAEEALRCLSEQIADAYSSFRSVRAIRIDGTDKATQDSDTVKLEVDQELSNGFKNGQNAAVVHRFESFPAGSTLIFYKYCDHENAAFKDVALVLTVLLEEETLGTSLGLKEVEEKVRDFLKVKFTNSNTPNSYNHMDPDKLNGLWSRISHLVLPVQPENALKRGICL
Chain of Follistatin-related protein 3 (Homo sapiens) (O95633 whole entry, looked up): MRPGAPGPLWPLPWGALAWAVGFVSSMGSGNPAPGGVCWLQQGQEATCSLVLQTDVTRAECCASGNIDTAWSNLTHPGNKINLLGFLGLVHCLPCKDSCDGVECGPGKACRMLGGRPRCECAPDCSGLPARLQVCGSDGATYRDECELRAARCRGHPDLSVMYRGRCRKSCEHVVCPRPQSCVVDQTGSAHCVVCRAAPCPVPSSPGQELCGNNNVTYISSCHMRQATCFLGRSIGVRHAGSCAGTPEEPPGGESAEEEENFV
Chain of Dickkopf-related protein 1 (Homo sapiens) (O94907 whole entry, looked up): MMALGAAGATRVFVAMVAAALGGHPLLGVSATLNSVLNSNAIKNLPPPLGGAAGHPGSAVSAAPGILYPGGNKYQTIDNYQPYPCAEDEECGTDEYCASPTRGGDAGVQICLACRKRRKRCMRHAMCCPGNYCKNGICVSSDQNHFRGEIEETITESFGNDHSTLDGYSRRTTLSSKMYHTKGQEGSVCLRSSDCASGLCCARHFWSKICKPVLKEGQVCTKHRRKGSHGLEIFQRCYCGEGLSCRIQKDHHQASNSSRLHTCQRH
Chain of Epidermal growth factor receptor (Homo sapiens) (P00533 whole entry, looked up): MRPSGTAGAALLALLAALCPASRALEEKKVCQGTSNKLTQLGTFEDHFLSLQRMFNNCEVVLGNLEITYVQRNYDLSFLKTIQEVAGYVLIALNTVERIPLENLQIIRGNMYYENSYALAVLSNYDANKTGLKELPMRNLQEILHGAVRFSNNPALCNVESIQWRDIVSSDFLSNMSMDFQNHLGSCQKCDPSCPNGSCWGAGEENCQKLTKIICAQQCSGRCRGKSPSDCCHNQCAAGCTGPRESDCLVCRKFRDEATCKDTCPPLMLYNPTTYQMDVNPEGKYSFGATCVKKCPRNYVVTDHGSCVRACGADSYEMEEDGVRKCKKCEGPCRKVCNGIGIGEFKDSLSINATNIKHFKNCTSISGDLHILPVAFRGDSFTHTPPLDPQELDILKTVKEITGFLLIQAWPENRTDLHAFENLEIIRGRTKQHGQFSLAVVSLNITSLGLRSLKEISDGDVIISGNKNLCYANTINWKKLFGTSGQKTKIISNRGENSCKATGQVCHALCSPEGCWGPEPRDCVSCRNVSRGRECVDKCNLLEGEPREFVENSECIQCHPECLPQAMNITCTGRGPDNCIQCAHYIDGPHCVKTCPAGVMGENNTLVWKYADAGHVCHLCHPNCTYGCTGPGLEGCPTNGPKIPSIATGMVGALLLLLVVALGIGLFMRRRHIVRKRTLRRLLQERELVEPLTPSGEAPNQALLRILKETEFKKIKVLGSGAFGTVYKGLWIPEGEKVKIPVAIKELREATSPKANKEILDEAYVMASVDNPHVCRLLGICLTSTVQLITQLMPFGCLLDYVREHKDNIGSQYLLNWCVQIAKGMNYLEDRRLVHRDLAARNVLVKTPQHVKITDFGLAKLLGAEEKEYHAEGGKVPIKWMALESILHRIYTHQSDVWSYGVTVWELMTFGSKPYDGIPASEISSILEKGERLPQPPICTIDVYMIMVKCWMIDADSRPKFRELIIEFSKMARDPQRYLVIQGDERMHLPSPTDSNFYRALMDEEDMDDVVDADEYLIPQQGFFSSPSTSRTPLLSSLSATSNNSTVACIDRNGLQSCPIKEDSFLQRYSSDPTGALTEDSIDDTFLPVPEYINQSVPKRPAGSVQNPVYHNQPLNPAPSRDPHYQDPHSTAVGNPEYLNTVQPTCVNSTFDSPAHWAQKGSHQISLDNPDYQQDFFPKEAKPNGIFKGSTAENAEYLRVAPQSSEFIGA
Chain of Fibroblast growth factor 10 (Homo sapiens) (O15520 whole entry, looked up): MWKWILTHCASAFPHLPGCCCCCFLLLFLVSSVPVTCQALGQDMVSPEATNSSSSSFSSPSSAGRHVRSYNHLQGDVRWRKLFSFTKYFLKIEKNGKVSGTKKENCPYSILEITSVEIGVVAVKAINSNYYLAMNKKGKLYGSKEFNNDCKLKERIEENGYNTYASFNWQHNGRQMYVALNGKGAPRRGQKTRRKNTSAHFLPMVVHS

As for `C[C@H]1Cc2c(-c3ccccc3)nc3c(c2CO1)CN(CCOc1ccccc1)CC3`, the composite z-score in test [1] is 1.21; in test [2] it was -0.357; in [3] it was -0.815; in test [5], 1.19; in [6], 1.28; in [7], 0.65. The composite z-score came out at 1.29 in test [8]; 0.94 in test [9]; 0.127 in test [10]; 1.33 in test [11]; 0.945 in test [13]; 0.491 in test [14]. Further, the composite z-score in test [15] is -0.416; in test [16], -0.0203; in test [17], 0.147; in test [18], -0.0172; in test [19], 0.0704; in test [20] it was 0.269. Besides, the z-score was -0.512 (inactive) in test [4] and -0.56 in test [12].

Consider `CCc1cc2c(nc1CC)CCN(CCC(C)=NOC(C)CN1CCCc3nc(C)c(C)cc31)C2` (stereo not given), for which the composite z-score was 1.05 in [1]; 0.612 in test [2]; -0.242 in [3]; 1.04 in test [5]; 1.06 in [6]; 1.16 in test [7]. Moreover, the composite z-score amounted to 1.32 in test [8]; 1.03 in test [9]; 1.59 in test [10]; 1.13 in test [11]; 0.482 in test [13]; 0.276 in test [14]. The composite z-score was -0.544 in test [15]; 0.245 in [16]; 1.38 in test [17]; 0.774 in test [18]; 0.849 in [19]; 1.21 in test [20]. In addition, the values for the z-score in test [4] and in [12] were 0.211 (inactive) and -2.1, respectively.

`CCOC(=O)[C@H](CC(C)C)NC(=O)CCC1CC(OC(=O)NCCc2ccc(F)cc2)CC2(CCCC(COC(=O)NCc3ccccc3)O2)O1` (stereo not given in full): the composite z-score is 0.859 in test [1]; -0.273 in test [2]; -0.29 in test [3]; 1.39 in [5]; 0.808 in test [6]; 0.907 in test [7]. The composite z-score is 1.01 in test [8]; 0.89 in [9]; -0.198 in [10]; 1.37 in test [11]; 1.16 in test [13]; 0.0292 in test [14]. Moreover, the composite z-score is -0.008 in test [15]; -0.113 in [16]; -0.214 in test [17]; -0.183 in test [18]; 0.575 in [19]; 0.287 in test [20]. Moreover, the z-score is -1.19 (inactive) in [4] and -1.76 in [12].

Consider `CC(C)NC(=O)[C@@]1(c2ccc([N+](=O)[O-])cc2)CC(=O)N(CC23CC4CC(CC(C4)C2)C3)[C@@H]1c1ccc(CO)cc1I`, for which the composite z-score was 0.504 in test [1]; 0.921 in test [2]; 0.197 in [3]; 0.0738 in test [5]; 1.12 in test [6]; 0.353 in [7]. For the same molecule, the composite z-score in [8] turned out to be 0.252; in test [9], 0.208; in test [10], 0.197; in test [11], 1.36; in test [13], 0.0161; in [14], 0.613. In addition, the composite z-score was 0.273 in [15]; -0.0107 in test [16]; 0.0796 in test [17]; -0.41 in [18]; 0.981 in [19]; 0.442 in [20]. Besides, the z-score was 0.278 (inactive) in [4] and -3.4 in test [12].

As for `CCOC(=O)NN=C1C[C@@H](O)[C@@H](O)[C@@H]2[C@@H]3C(=O)N(C4CCCCC4)C(=O)[C@@H]3CC[C@H]12`, the composite z-score in test [1] is 0.253; in test [2] it was 0.135; in test [3], -0.0663; in test [5], 0.38; in test [6], 0.518; in [7] it was 0.416. The composite z-score in [8] is 0.333; in [9], 0.701; in test [10] it was -0.341; in test [11], 0.0361; in test [13] it was 0.511; in [14], -0.101. For the same molecule, the composite z-score in [15] is -0.469; in test [16], -0.128; in [17], 0.199; in test [18], -0.245; in [19], 0.217; in test [20], -0.177. Moreover, the figures for the z-score in [4] and in test [12] were 0.035 (inactive) and -0.314, respectively.

Take `CO[C@H]1O[C@H](CO)[C@@H](OC(=O)Nc2ccc3c(c2)OCO3)[C@H](OC(=O)Nc2ccccc2-c2ccccc2)[C@@H]1OC(=O)Nc1ccccc1-c1ccccc1`: the composite z-score is 1.29 in [1]; 0.277 in [2]; 0.542 in [3]; 1.38 in test [5]; 1.15 in [6]; 0.23 in [7]. For the same molecule, the composite z-score is 0.936 in [8]; 0.271 in [9]; -0.548 in [10]; 1.36 in test [11]; 0.232 in test [13]; 1.6 in test [14]. The composite z-score stood at 0.116 in test [15]; 0.0601 in [16]; 0.184 in [17]; 0.902 in test [18]; 1.28 in [19]; 0.614 in test [20]. The z-score in test [4] was 0.176 (inactive); in test [12] it was -2.26.
